Screening data (PubChem)
Only a selection was taken, and hits are over-represented in it overall.
CBX7 inh: CBX7 chromodomain binding inhibitors, primary screen, biochemical, AlphaScreen; actives 1.1% (n = 66,000); Chromobox protein homolog 7 (Homo sapiens), O95931; AlphaScreen His6-CBX7 / biotin-H3K27me3 peptide binding; active compounds read low; normalised signal (fraction of DMSO) (no concentration beside the values); in the data active = normalised signal below about 0.5
Target sequence (O95931 whole entry, looked up): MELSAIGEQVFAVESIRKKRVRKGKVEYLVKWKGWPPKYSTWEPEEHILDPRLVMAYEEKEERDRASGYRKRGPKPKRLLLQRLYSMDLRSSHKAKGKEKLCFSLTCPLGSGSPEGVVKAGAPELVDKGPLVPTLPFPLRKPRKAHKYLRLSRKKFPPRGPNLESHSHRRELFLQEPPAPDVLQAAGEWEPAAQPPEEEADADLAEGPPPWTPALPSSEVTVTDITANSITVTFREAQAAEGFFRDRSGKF
* hit, by the source's call.

SMILES | CBX7 inh
COc1ccc(C(=O)Nc2ccc3oc(-c4cc(Br)ccc4Cl)nc3c2)cc1 | 0.96
Cc1nc(Nc2ccc(C(F)(F)F)cc2)c2c3c(sc2n1)CCC3 | 1
O=C(Nc1nnc(-c2ccc(Cl)s2)o1)c1ccc(S(=O)(=O)N2CCOCC2)cc1 | 0.0063*
CCc1ccc(-c2nc(C(=O)NCc3ccccc3Cl)c(C)o2)cc1 | 0.92
Cc1onc(-c2c(Cl)cccc2Cl)c1C(=O)NCC1CCCO1 (stereo not drawn) | 1
CCC(C)(C)NC(=O)CN(C)S(=O)(=O)c1cccc2cccnc12 | 0.98
CC1CCCC(NC(=O)C2(C)CCC(=O)N2CCN2CCCCCC2)C1C (stereo not drawn) | 1.2
CCCCN(CC)S(=O)(=O)c1ccc(C(=O)Nc2nnc(C)o2)cc1 | 0.024*
COC(=O)c1c[nH]n2c(NC3CCC(C)CC3)c(-c3ccc(F)cc3)nc12 (stereo not drawn) | 0.25*
COc1ccc(CN2C(=O)c3cccnc3C2Nc2ccc(Br)cc2F)cc1 (stereo not drawn) | 0.19*
CCOc1ccc(Nc2nc(-c3sc(NC(=O)CC)nc3C)cs2)cc1 | 0.43*
CCOC(=O)c1cnc2ccc(OCC)cc2c1Nc1ccccc1 | 0.96
CN(Cc1ccccc1)S(=O)(=O)c1ccc(C(=O)Nc2ccccc2-c2nc3ccccc3[nH]2)cc1 | 1
COc1cccc(-c2nn(C)c3sc(C(=O)NC(C)C)cc23)c1 | 0.83
Cc1ccccc1Nc1c(-c2cccnc2)nc2ccccn12 | 0.9
Cc1cccc(N2CCN(C(=O)Cc3c(C(=O)O)[nH]c4ccc(Cl)cc34)CC2C)c1 (stereo not drawn) | 0.99
Cc1cc(C)n(-c2nc3ccccc3nc2Nc2ccc3c(c2)OCCO3)n1 | 1.9
O=C(NCc1ccccc1Cl)C1=CCN(S(=O)(=O)c2ccccc2)CC1 | 0.98
CCCCOc1ccccc1NC(=O)Cn1nnc(-c2ccccc2F)n1 | 0.99
Cc1ccc2nc(-c3cccnc3)c(Nc3ccccc3)n2c1 | 1.1
O=C(CCS(=O)(=O)c1ccc(Br)cc1)N1CCc2ccccc21 | 1
CCN(CCCNC(=O)Cc1cn(C)c2ccccc12)c1cccc(C)c1 | 0.32*
O=C(NCCCN1CCOCC1)c1cc(-c2ccco2)on1 | 0.95
Cc1ccn2c(NC3CCCC3)c(-c3ccncc3)nc2c1 | 0.98
CCc1nnc(NC(=O)c2ccc(S(=O)(=O)N(CC)Cc3ccccc3)cc2)o1 | 0.76
SMILES | CBX7 inh
COc1ccc(-n2nnc3c(=O)n(CC(=O)Nc4ccc5c(c4)OCO5)cnc32)cc1 | 1
O=C(Nc1nc2ccccc2n1CCN1CCCCC1)c1cccc(COc2ccc(Cl)cc2)c1 | 1
COc1ccc2cc(C#N)c(Nc3cc(C)c(Cl)cc3OC)nc2c1 | 1.2
C=CCN(CC=C)S(=O)(=O)c1ccc(C(=O)Nc2nnc(-c3ccc(Cl)s3)o2)cc1 | 0.37*
CCn1c(=O)c(C(=O)NC(C)c2ccccc2)c(O)c2ccccc21 (stereo not drawn) | 1.4
CCC1=Nc2cc(C(=O)NCCCN(CC)Cc3ccccc3)ccc2Sc2ccc(C)cc21 | 0.88
O=C(Nc1c2c(nc3c1CCC3)CCCC2)c1ccccn1 | 0.14*
O=C(Nc1cccc(S(=O)(=O)N2CCOCC2)c1)C12CC3CC(C1)CC(n1cncn1)(C3)C2 | 1
Cc1ccc(NS(=O)(=O)c2ccc3c(c2)CCN3C(=O)C2CC2)cc1 | 1
Cc1ccc(-c2nc3ncccn3c2NC2CCCCC2)cc1 | 0.98
CCOC(=O)N1CCN(c2c(N3CCCC3)c(=O)c2=O)CC1 | 1.1
Cc1ccc(-c2nnc(Nc3cccc(O)c3)c3ccccc23)cc1S(N)(=O)=O | 0.93
Cc1nc(N)sc1-c1csc(Nc2ccc(Cl)cc2)n1 | 0.38*
C=CCN(CC=C)S(=O)(=O)c1ccc(C(=O)Nc2nnc(-c3cc(OC)cc(OC)c3)o2)cc1 | 0.94
CCOC(=O)C1CCCN(c2c(NC(c3ccccc3)c3ccccc3)c(=O)c2=O)C1 (stereo not drawn) | 0.94
O=C(CSc1nnc(Cc2cc(=O)[nH]c(=O)[nH]2)n1-c1ccc(Cl)cc1)Nc1nccs1 | 0.98
Cc1nc2ccccn2c1-c1csc(Nc2ccc(Cl)cc2)n1 | 0.95
COc1ccc(CN(C(=O)c2ccc(C(C)(C)C)cc2)C2CCS(=O)(=O)C2)cc1 (stereo not drawn) | 0.94
COCc1nnc(NC(=O)c2ccc(S(=O)(=O)N(C)C3CCCCC3)cc2)o1 | 0.16*
COC(=O)c1c[nH]n2c(NCCc3ccccc3)c(-c3ccc(F)cc3)nc12 | 0.89
COc1ccc(Nc2nc(C)nc3sc4c(c23)CCCC4)c(OC)c1 | 0.88
O=C1CN(C(=O)c2cccc(F)c2)C(c2ccccc2)c2cc(Cl)ccc2N1 (stereo not drawn) | 0.78
Cc1ccc(Nc2c(-c3ccccc3O)nc3ncccn23)c(C)c1 | 0.94
Cc1cccc(C)c1N(C)S(=O)(=O)c1ccc2[nH]cc(C(=O)NCc3ccccn3)c(=O)c2c1 | 1
Cc1ccc2oc(-c3cccc(NC(=O)c4cccc(F)c4)c3)nc2c1 | 0.91
SMILES | CBX7 inh
Clc1c(CSc2nc3ccccc3s2)nc2ccccn12 | 0.74
CCOC(=O)C1CCN(C(=O)CN2C(=O)COc3ccc(S(=O)(=O)N4CCCC4)cc32)CC1 | 1
Cc1nc2c(C(=O)NC3CCC(C)CC3)c[nH]n2c(=O)c1Cc1ccccc1F (stereo not drawn) | 1.1
Oc1c(Br)cc(CN2CCCCC2)c2cccnc12 | 0.0057*
COc1ccc(-c2csc(Nc3ccccc3OC)n2)cc1Br | 0.81
OC1CCCc2c1[nH]c1ccc(OCc3ccccc3)cc21 (stereo not drawn) | 0.43*
Cc1ccc(-c2nc(N3CCN(c4ccccc4C)CC3)nc3ccccc23)cc1 | 1.7
CCn1cnc2cc(NCc3cccc(OC)c3OC)ccc21 | 0.94
O=C(Nc1ccc(F)cc1)C1CC(=O)N(c2ccc(Cl)cc2)C1 (stereo not drawn) | 0.99
CCN1CCn2c3c(c4cc(Cl)ccc42)CCCC31 (stereo not drawn) | 0.98
CCc1ccc(NC(=O)Cn2cc(S(=O)(=O)c3ccc(C)cc3)c(=O)c3cc(F)ccc32)cc1 | 1.1
Cc1n[nH]c(C)c1CCCCOc1ccc(C(C)(C)C)cc1 | 0.82
Cc1ccc2nc(-c3c[nH]c4ccccc34)c(Nc3ccc(F)cc3)n2c1 | 0.97
COc1ccc(-c2nc(C(=O)NCCc3ccc(C)cc3)c(C)o2)cc1OC | 0.92
Cc1ccc(C)c(-n2c(Cc3cc(=O)[nH]c(=O)[nH]3)nnc2SCc2ccccc2)c1 | 0.79
Cc1nc(N2CCC(C)CC2)c2c(C)c(C)sc2n1 | 1.2
O=C(Nc1ccc(Cl)cc1)C1CCN(c2nnc(-n3cccc3)s2)CC1 | 0.79
O=C(CSc1nnc(-c2cccnc2)o1)Nc1ccc(Cl)c(Cl)c1 | 0.47*
COc1ccc(C(=O)Nc2nnc(-c3cccc(C)c3)o2)cc1OC | 0.018*
CCc1ccc(NC(=O)c2cnc(Nc3ccc(OC)cc3)c3ccccc23)cc1 | 1.1
Cc1c(Cl)cccc1Nc1nc(-c2ccccn2)cs1 | 0.47*
COCc1cc(C)nc2sc3c(-c4ccc(F)cc4F)onc3c12 | 1.1
CCOC(=O)CNS(=O)(=O)c1ccc2[nH]cc(C(=O)O)c(=O)c2c1 | 0.71
COc1ccc(OC)c(Nc2nc(-c3sc(NC(C)=O)nc3C)cs2)c1 | 0.65
O=C(c1ccccc1)N1CCn2c3c(c4cc(C5CCCCC5)ccc42)CCCC31 (stereo not drawn) | 0.69
COc1ccc(-c2nc(-c3ccc(C)cc3)[nH]c2-c2ccc(OC)cc2)cc1 | 0.7
COCc1nnc(NC(=O)c2ccc(S(=O)(=O)N3CCOCC3)cc2)o1 | 0.69
CCOc1ccccc1NC(=O)CSc1nccn1-c1ccc(Cl)cc1 | 0.31*
CCOc1ccc(-n2nc(C(=O)NCCCOC)c3ccccc3c2=O)cc1 | 0.95
Cc1[nH]c2ccc(OCc3ccccc3)cc2c1CCNC(=O)c1ccnn1C | 0.48*
